HT1080NT lethal: kills 2HG-producing HT-1080-NT fibrosarcoma cells; HT-1080-NT fibrosarcoma viability, CellTiter-Glo ATP luminescence, 48 h; Potency, µM (highest dose often 46.1 µM), usual class: cytotoxic; 360,000 compounds, 1.6% hits;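 also: NT is the 2HG producing partner of a matched IDH1 knockdown line; nearly all actives have a fitted effect of over 55% in size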
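Fibrosarcoma NT cells, 750 per well in 5% FBS RPMI, were exposed to compound for 48 hours. Viability: CellTiter-Glo luminescence.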
TDP1 cell noCPT: qHTS for Inhibitors of human tyrosyl-DNA phosphodiesterase 1 (TDP1): qHTS in cells in absence of CPT; DT40 Tdp1-/- hTDP1 cells, no CPT, ATP luminescence, 48 h; Potency, µM (highest dose often 46.2 µM), usual class: inhibitors; 420,000 compounds, 15% hits; AID 686978, 2013; also: nearly all actives have a fitted effect of over 55% in size
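DT40 Tdp1-/-;hTDP1 cells, no CPT (DMSO vehicle only), 400 cells/well; compounds pin-transferred; ≥48 hr, 37 °C; CellTiter-Glo 30 min RT dark, luminescence read.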
DT40 TDP1 CPT: DT40-hTDP1 cell growth loss with CPT; chicken DT40 Tdp1-/-;hTDP1 cells + 20 nM CPT, ATP luminescence, 48 h; AID 686979; Potency, µM (series often up to 46.2 µM), most hits filed as inhibitors; 420,000 compounds, 12% hits; also: nearly all actives have a fitted effect of over 55% in size
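Cell growth measured by CellTiter-Glo luminescence after a minimum 48 h, 37 C compound exposure with 20 nM CPT in Tdp1-knockout DT40 cells stably expressing hTDP1, seeded 400/well; qHTS titration format.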
HT1080 IDH1KD tx: kills HT-1080 cells with IDH1 knockdown | AID 686971 | HT-1080 IDH1 knockdown viability, ATP luminescence, 48 h | 360,000 compounds, 2% hits | Potency, µM (titrated, usually from 46.1 µM), most hits filed as cytotoxic
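Using the IDH1-knockdown HT-1080 line run in the same batch and compound series as the NT line, viability after 48 h at 37 °C was determined by CellTiter-Glo luminescence and expressed as % activity.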
IL-1B inflam inh: inflammasome signaling inhibition, IL-1 beta readout; activity change, % at 57.5 µM; THP-1 LPS/ATP IL-1B secretion, AlphaLISA, 16 h; active compounds read low; 360,000 compounds, 4.7% hits; in the data active = activity change below about -50%; inconclusive = mostly about -30% to -49%
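THP-1 cells pretreated 1 hr with compounds (up to 57.5 uM final), then stimulated with LPS (250 ng/mL final) plus ATP (1.25 mM final); secreted IL-1B measured by AlphaLISA after 16 hr, decreased signal indicating inhibition.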
Hits are given with their value; – = inactive; ? = inconclusive; · = no result shown; ! = not confirmed by another sample. In the library only some 19% were active in any assay of this set; here they are far more common. Unless noted, calls follow the shape of the dose curve; as a rule, active = well fitted curve in the direction sought with a large enough effect; inconclusive = small, poorly fitted or top-dose-only effect, or another doubt; inactive = no such curve, though single readings can be large; an effect the other way counts as inactive or inconclusive.

SMILES	HT1080NT lethal	TDP1 cell noCPT	DT40 TDP1 CPT	HT1080 IDH1KD tx	IL-1B inflam inh
Cn1c(NC(=O)C(C)(C)Oc2ccc(Cl)cc2)cc(=O)n(C)c1=O	–	?	16µM	–	–
S=C(Nc1ccc(Cc2ccncc2)cc1)Nc1cccc(Cl)c1	–	–	–	–	–
Fc1ccccc1-c1cc2ncccc2cn1	–	?	?	–	–
Cc1ccc(NC(=O)c2cnccn2)cc1S(=O)(=O)N(C)C	–	–	–	–	–
OC1COC(c2ccccc2)OC1C1OC(c2ccccc2)OCC1O (configuration not stated)	–	–	–	–	–
Cc1ccc(-n2ncc3c(Nc4cccc(C(F)(F)F)c4)ncnc32)cc1C	·	?	21µM	·	·
COc1ccccc1CNC(=O)Cn1ccc2cc(S(=O)(=O)N3CCCC3)ccc21	–	–	–	–	–
COc1ccc(-c2nc(C)sc2CC(=O)O)cc1OC	–	–	–	–	–
Cc1cc2c(cc1S(=O)(=O)N1CCCC1)n(C)c(=O)c(=O)n2C	–	–	–	–	–
COc1cc(OC)cc(C(=O)Nc2ccc3nc(N4CCC(C)CC4)cc(C)c3c2)c1	·	4.61µM	9.2µM	·	·
O=C1C(O)CCN1C1CCCCC1 (configuration not stated)	–	–	–	–	–
CCN(Cc1ccccc1)Cc1cccc([N+](=O)[O-])c1	–	?	–	–	–
Cc1ccc(CCNC(=O)c2c[nH]c3ccc(S(=O)(=O)Nc4cccc(C(F)(F)F)c4)cc3c2=O)cc1	·	?	20.6µM	·	·
Cc1nc2c(Cl)cccc2[nH]1	–	–	–	–	–
COc1ccc(NC(=O)N2CCCC3(CCN(C(=O)c4cccc(F)c4)CC3)C2)cc1	·	–	–	·	·
COc1cc(C(=O)NC(=S)NCc2ccncc2)cc(OC)c1OC	–	21µM	?	–	–
C=CCOC(=O)N1CCC2CC1c1c(-c3ccc(C(F)(F)F)cc3)cccc12 (configuration not stated)	?	?	23µM	?	–
CC1=C(C(=O)Nc2ccccc2)C(c2cccs2)n2nc(SCc3ccccc3F)nc2N1 (configuration not stated)	·	–	–	·	·
Cc1ccc(C(=O)N/C(=C\c2ccc(Cl)cc2)C(=O)NC2CCCCC2)cc1	·	18.4µM	?	·	·
COc1ccc(/C=C/C(=O)OCC(=O)Nc2cccc(S(=O)(=O)NC3=NCCCCC3)c2)cc1	–	–	–	–	-70
COCC(=O)N1CCC2CC1c1c(-c3ccc(C(F)(F)F)cc3)cccc12 (configuration not stated)	–	?	23µM	–	–
COC(=O)c1cc(S(=O)(=O)N2CCC(c3ccccc3)C2)c[nH]1 (configuration not stated)	?	?	23µM	–	–
COc1c(C)cc(C(=O)C2CCCN(C(=O)c3cc(C)n(C)n3)C2)cc1C (configuration not stated)	–	?	?	–	–
O=C(Nc1ccc(Cl)c(C(F)(F)F)c1)[C@@H]1CC=C[C@@H]2CCN(C3CCCCC3)C(=O)[C@@H]21	–	16µM	?	–	–
CCC(C)NC(=O)c1ccccc1NC(=O)c1ccc(CSc2ccccc2)cc1 (configuration not stated)	–	?	?	–	–
SMILES	HT1080NT lethal	TDP1 cell noCPT	DT40 TDP1 CPT	HT1080 IDH1KD tx	IL-1B inflam inh
NNC(=O)Cn1nc(-c2ccccc2)c2ccccc2c1=O	–	–	–	–	–
CCOC(=O)N1CCN(C(=O)COc2ccc(S(=O)(=O)NC3CCCCC3)cc2C)CC1	–	18µM	?	–	–
CCOC(=O)c1c(C)n(C)c2ccc(OC(=O)c3ccoc3)cc12	?	–	–	–	–
C/C(CC(=O)Nc1ccc(OCc2ccccc2)cc1)=N\NC(=O)C(=O)Nc1ccc(C)c(Cl)c1	18µM	18µM	?	?	–
Cn1c(CNc2ccc(Cl)cc2)nnc1SCc1ccccc1	–	–	–	–	?
CC(=O)Nc1cc(NC(C)=O)cc(-c2nc3ccccc3[nH]2)c1	–	5.8µM!	8.2µM!	–	–
COCC(C)NC(=O)NC(=O)c1ccc(Cl)cc1 (configuration not stated)	–	–	?	?	–
Cn1c(=O)c2c(nc(N3CCOCC3)n2Cc2c(F)cccc2Cl)n(C)c1=O	–	23µM	21µM	–	–
COc1ccc(/C=C/C(=O)N2CCN(C)CC2)cc1OC	–	–	–	–	–
CC(=O)Nc1ccc2nc(-c3cc(C)ccc3C)[nH]c2c1	·	3.3µM	3.3µM	·	·
COCc1nn2c(N)c(-c3ccccc3)cnc2c1-c1ccccc1	–	–	–	–	–
COc1ccc2cc(CN(CC3CCCO3)C(=O)Nc3ccccc3)c(=O)[nH]c2c1 (configuration not stated)	–	–	?	–	?

Bioassay records deposited in PubChem by National Center for Advancing Translational Sciences (NCATS).
